Sampled rows, rich in hits. Any-hit rate of the full collection: about 2.6%.
TROY signal inh = TROY signaling inhibition. 360,000 tested, 0.98% active. inhibition, % at 10 µM. Q293 LMP1-TROYcd NF-kB luciferase reporter, 4 h. AID 1347056;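 active means compounds whose plate-normalised and pattern-corrected inhibition of the luciferase reporter signal at the single screening dose is 50% or more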
aDG glyco act = alpha-DG glycosylation activation; Pro5-aDG cells, alpha-DG glycosylation AlphaScreen (IIH6); 0% Pro5, 100% B10-LARGE cell signal; 360,000 tested, 0.22% active; activation, % at 10 µM;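 active means activation of at least 8% versus controls, or a plate z-score of at least 8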;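 further: Pro5 are CHO cells carrying HIG-tagged alpha-DG that lacks glycosylation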
HSP90 refold inh = blocks HSP90-mediated luciferase refolding in reticulocyte lysate; Rabbit reticulocyte lysate, luciferase refolding luminescence, 3 h; inhibition, % at 5.6 µM; 290,000 tested, 0.91% active; AID 1789;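 active means inhibition above the screen-wide mean plus 3 SD, computed separately per campaign, cut at about 16% in these data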;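 further: 0% = DMSO wells and 100% = 60 µM geldanamycin wells; inhibitors lower the luminescence because luciferase stays unfolded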
LGR2 inh = blocks bursicon-induced cAMP signaling via Drosophila LGR2; HEK293 LGR2, CRE-luciferase, bursicon-stimulated, 4 h; AID 720647; 380,000 tested, 0.35% active; inhibition, % at 9.99 µM;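 active means drop in luminescence signal, shown as inhibition above about 50% in the replicate tests, limit read from the data, passing the limit was not always enough; inconclusive means probably only some replicates passing the limit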;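 further: agonist challenge used bursicon conditioned medium at about half maximal strength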
LMP1 NFkB inh = Epstein-Barr LMP1 NF-kappaB reporter inhibition; LMP1-induced NF-kappaB luciferase reporter cells, luminescence; inhibition, % at 12.5 µM; 350,000 tested, 0.69% active; in the data active means inhibition above about 41%; inconclusive means no clear call, values can overlap the other calls;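 further: 0% = neutral control wells and 100% = reference inhibitor control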
TWEAK-Fn14 inh = blocks TWEAK-Fn14 interaction in a reporter cell assay; 360,000 tested, 2% active; AID 1159606; inhibition, % at 10 µM; TWEAK-stimulated Fn14 reporter cells, luciferase luminescence, 8 h; in the data active means inhibition above about 50%
HSP90 inh confirm = HSP90 inhibition, confirmation assay. 2,300 tested, 64% active. shares compounds with HSP90 refold inh. rabbit reticulocyte lysate, luciferase refolding luminescence, 3 h. AID 1846. inhibition, % at 5.9 µM; in the data active means inhibition above about 18%;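 further: 0% = vehicle wells and 100% = reference inhibitor wells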
luciferase ctr = firefly luciferase inhibition, HSP90 counter-screen; shares compounds with HSP90 refold inh; purified native firefly luciferase, luminescence; inhibition, % at 5.9 µM; 2,300 tested, 48% active; AID 1847;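 active means inhibition above the mean inhibition of all tested sample wells plus 3 SD, cut at about 10% in these data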;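 further: 0% = DMSO with luciferase and 100% = wells lacking luciferase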
Target sequence (P08659 whole entry, looked up): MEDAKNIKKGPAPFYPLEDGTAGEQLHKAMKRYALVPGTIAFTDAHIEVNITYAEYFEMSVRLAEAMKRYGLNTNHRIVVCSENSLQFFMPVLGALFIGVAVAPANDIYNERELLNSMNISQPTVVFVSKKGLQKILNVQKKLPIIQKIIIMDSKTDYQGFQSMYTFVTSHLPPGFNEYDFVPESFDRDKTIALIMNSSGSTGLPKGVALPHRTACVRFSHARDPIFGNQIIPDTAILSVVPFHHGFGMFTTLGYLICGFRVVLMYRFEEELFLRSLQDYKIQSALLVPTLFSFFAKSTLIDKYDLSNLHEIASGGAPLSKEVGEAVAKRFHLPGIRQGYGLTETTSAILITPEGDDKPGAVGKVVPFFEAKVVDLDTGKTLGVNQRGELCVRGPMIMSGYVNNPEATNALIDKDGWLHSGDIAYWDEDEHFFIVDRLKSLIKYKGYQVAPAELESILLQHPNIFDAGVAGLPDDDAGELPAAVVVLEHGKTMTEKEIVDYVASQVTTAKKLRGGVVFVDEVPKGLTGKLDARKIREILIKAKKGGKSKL
* = called active by the depositor; ? = inconclusive; . = no result given.

SMILES	TROY signal inh	aDG glyco act	HSP90 refold inh	LGR2 inh	LMP1 NFkB inh	TWEAK-Fn14 inh	HSP90 inh confirm	luciferase ctr
CNC(=S)N/N=C/c1ccc(-c2cccc(C(=O)O)c2)o1	-45	0	26*	65*	15	-35	15	0
Nc1nc2ccccc2n1C(=O)c1ccc(F)cc1	24	0	40*	31	7	61*	54*	35*
Cc1ccc(Nc2nc(-c3sc(NC(=O)c4ccc([N+](=O)[O-])cc4)nc3C)cs2)cc1	.	.	81*	.	.	.	45*	-10
CCC(C)(C)c1ccc(OCCCC[n+]2ccc(C)cc2)c(C(C)(C)CC)c1	.	.	7	34	.	.	.	.
Cc1cc(C(=O)COC(=O)c2cc(Cl)ccc2N)c(C)n1Cc1ccco1	-14	2	0	-42	-61	3	.	.
Cc1ccc(C(=O)/C=C2\NCC(C)NC2=O)cc1 (configuration not stated)	.	0	37*	54*	23	54*	56*	43*
COc1ccc(OCC(=O)Nn2c(-c3ccc(OC)cc3)nc3ccccc3c2=O)cc1	-27	0	-3	-15	6	4	.	.
COc1ccc(Nc2ccc([N+](=O)[O-])cn2)cc1	-31	0	-1	-64	-23	-19	.	.
C/C=C(/C)C(=O)OC1CC(C)(C)C[C@H]2C3=CC[C@@H]4[C@@]5(C)CCC(O[C@@H]6O[C@@H](C(=O)O)[C@@H](O)C(O[C@@H]7OC[C@H](O)[C@@H](O)[C@@H]7O[C@@H]7OC(CO)C(O)[C@@H](O)[C@@H]7O)C6O[C@@H]6OC(CO)C(O)C(O)C6O)[C@@](C)(CO)[C@@H]5CC[C@]4(C)[C@]3(C)CC(O)[C@@]12CO (some centres not stated)	0	1	.	.	4	-12	.	.
Cc1cc(C(=O)COC(=O)c2ccc3c(c2)OCO3)c(C)n1CC1CCCO1 (configuration not stated)	77*	0	29*	-50	-7	58*	49*	54*
Cc1[nH][nH]c(=O)c1C(c1ccc(-c2cccc(C(=O)O)c2)o1)c1c(C)[nH][nH]c1=O	-3	0	5	-4	0	17	.	.
O=C(C[C@@H]1C[C@H]2c3cc(NC(=O)C4CCC4)ccc3O[C@H]2[C@@H](CO)O1)NCc1ccncc1	.	.	.	19	.	.	.	.
COc1ccc2cc(-c3cc(C(=O)O)c4ccccc4n3)ccc2c1	25	0	28*	.	66*	75*	64*	38*
CCC(=O)Nc1ccc2oc(-c3cccc(C)c3)nc2c1	29	0	24*	.	-6	74*	40*	35*
COC(=O)c1sc(NC(=O)c2oc3ccccc3c2C)nc1C	-33	0	55*	.	9	-30	35*	-24
CC(C)Oc1ccc(/C(O)=C2/C(=O)C(=O)N(Cc3cccnc3)C2c2ccco2)cc1 (configuration not stated)	-6	0	20*	.	8	13	3	15*
CN=Cc1sc2ccccc2c1O	48	0	34*	-61	-5	-1	-1	-9
Cc1ccccc1Nc1nc(-c2sc(NC(=O)c3cccc(Cl)c3)nc2C)cs1	.	.	78*	.	.	.	52*	-6
O=C(c1cccnc1)N1C[C@@H]2[C@H](c3ccccc31)[C@@H](CO)N2C(=O)Nc1ccccc1	.	.	.	26	.	.	.	.
O=C(NNC(=O)c1cc2ccccc2cc1O)c1cccs1	-36	0	-1	-83	-14	26	.	.
COc1ccc(N2CCN(/C(=N\S(=O)(=O)c3ccccc3)Nc3nc(C)cc(C)n3)CC2)cc1	-22	0	39*	.	4	3	-4	-6
COCC#Cc1ccc2c(c1)O[C@@H](CN(C)Cc1ccncc1)[C@@H](C)CN([C@@H](C)CO)S2(=O)=O	.	.	.	7	.	.	.	.
O=C(C[C@@H]1C[C@@H]2c3cc(NC(=O)Cc4ccncc4)ccc3O[C@@H]2[C@@H](CO)O1)NCc1ccccn1	.	.	.	6	.	.	.	.
C[C@H]1CN([C@@H](C)CO)C(=O)Cc2cc(NC(=O)Cc3ccccc3)ccc2O[C@@H]1CN(C)CC1CC1	.	.	.	-9	.	.	.	.
Cn1cc(CNC(=O)COc2ccc(Cl)cc2Cl)cn1	-6	0	0	.	10	3	.	.
SMILES	TROY signal inh	aDG glyco act	HSP90 refold inh	LGR2 inh	LMP1 NFkB inh	TWEAK-Fn14 inh	HSP90 inh confirm	luciferase ctr
C(=N\Nc1nc2ccccc2[nH]1)/c1ccccn1	82*	1	79*	90*	-1	100*	88*	85*
Cc1ccc(NC(=O)N2CCc3ccccc32)cc1C	-21	1	18*	-45	-24	18	37*	17*
C[C@H]1CN([C@@H](C)CO)C(=O)c2cccc(NS(=O)(=O)c3ccc(F)cc3)c2O[C@@H]1CN(C)Cc1ccc(Oc2ccccc2)cc1	.	.	.	7	.	.	.	.
CC(=O)Oc1ccc(-c2ccc(C(=O)NCCc3ccc(S(N)(=O)=O)cc3)cc2)cc1	-9	0	4	-7	-18	-4	.	.
Oc1c(C=Nc2ccc(Cl)cn2)sc2ccccc12	11	0	24*	-18	-39	-3	42*	18*
Cc1cccc(NC(=O)NCCN2CCCCC2)c1	-1	0	25*	2	14	35	-9	-12
CN(C)C(=O)C[C@@H]1CC[C@@H](NC(=O)NC2CCCCC2)[C@H](CO)O1	.	.	.	-7	.	.	.	.
Cc1c(NC(=O)c2ccccc2N)cccc1C(=O)O	-65	0	20*	.	0	-13	13	-6
CN(C)S(=O)(=O)c1ccc(C(=O)Nc2nnc(SCC(=O)NCC3CCCO3)s2)cc1 (configuration not stated)	-26	2	-3	21	-6	-1	.	.
C=CCSc1nnc(-c2ccccc2N=Cc2c(C)[nH]n(-c3ccccc3)c2=O)c(=O)[nH]1	-16	0	22*	.	-1	-27	-4	-8
Cc1ccc(S(=O)(=O)Nc2ccc3c(c2)C(=O)N([C@H](C)CO)C[C@@H](C)[C@H](CN(C)C(=O)Nc2ccc(F)cc2)O3)cc1	.	.	.	3	.	.	.	.
COc1ccc(-c2ccc3c(c2)O[C@@H](CN(C)Cc2ccccc2C(=O)O)[C@@H](C)CN([C@H](C)CO)S3(=O)=O)cc1	.	.	.	2	.	.	.	.
COc1ccc(-c2cc3nnc(-c4ccccc4)nc3s2)cc1	63*	0	21*	.	24	72*	45*	43*
O=C(COC(=O)c1nsc(Cl)c1Cl)NC1CCCC1	-2	0	23*	15	0	16	-5	-14
C/C=C/c1ccc([C@@H]2[C@@H](CO)N3C(=O)CN(Cc4ccccc4)C[C@H]23)cc1	.	.	.	3	.	.	.	.
CC(C)CC#Cc1ccc2c(c1)O[C@@H](CN(C)Cc1ccccn1)[C@@H](C)CN([C@@H](C)CO)S2(=O)=O	.	.	.	-12	.	.	.	.
CNc1nnc(-c2ccc(N(C)C)cc2)s1	16	0	20*	.	23	62*	47*	37*
Oc1c(C=Nc2cccnc2)sc2ccccc12	-1	0	23*	-41	-1	-10	16*	18*
C/C(=N\OC(=O)Nc1ccc(Cl)cc1)c1ccc(F)c(F)c1	-35	0	1	-18	-10	-29	.	.
Cc1ccccc1OCC(=O)Nc1cccc(C(=O)O)c1	18	0	97*	101*	77*	59*	91*	86*
Cc1nc(CS(=O)(=O)c2ccc(Cl)cc2)sc1C(=O)O	-5	0	33*	-3	-8	6	49*	1
